KB-V1 MDR tox – kills drug-selected multidrug resistant KB-V1 cells; AID 1347076; KB-V1 MDR cells viability, CellTiter-Glo, 72 h; actives 3.4% (n = 400,000); Potency, µM (doses to about 46.1 µM), most hits filed as cytotoxic; further: potency means the concentration at half of the fitted maximal effect; on the % scale 0 is the no-effect control and ±100 the full control effect; nearly all actives have a fitted effect of over 60% in size
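Compound-treated KB-V1 multidrug-resistant cells, 72 h, 37 degrees C; viability by CellTiter-Glo. Fitted qHTS curves give the values.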
KB-3-1 cytotox – kills parental KB-3-1 adenocarcinoma cells. Potency, µM (doses to about 46.1 µM), most hits filed as cytotoxic. KB-3-1 viability, CellTiter-Glo ATP luminescence, 72 h. actives 1.4% (n = 400,000). AID 1347075; further: potency means the concentration at half of the fitted maximal effect; on the % scale 0 is the no-effect control and ±100 the full control effect; nearly all actives have a fitted effect of over 60% in size
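Parental KB-3-1 viability, qHTS format: 72 h compound exposure, 37 °C; CellTiter-Glo; media-only wells and DMSO plates as controls; concentration-effect fits on corrected data.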
KCNH2 3.1 block – inhibitors of human KCNH2 3.1 potassium channel isoform; AID 720553; activity change, % (tested at about 1.8 µM); U2OS KCNH2 3.1, thallium flux FluxOr; hits give low values; actives 0.95% (n = 340,000);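 active means maximum activity change below -70%; inconclusive means maximum activity change from -70% to -50%; inactive means maximum activity change above -50%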;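 further: thallium influx rate constant from kinetic fluorescence after stimulation buffer; on the % scale 0 is the no-effect control and ±100 the full control effect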
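Virally transduced U2OS (3.1 isoform, 4 h infection in dark at RT) → overnight 37 C → FluxOr + Red40 in HBSS/HEPES, 45 min → stimulation buffer, 2 min kinetic read → rate constant vs DMSO controls.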
MCF10A rereplic – induces DNA re-replication in MCF 10a normal breast cells; Potency, µM (titrated, usually from 46.1 µM), for inactives: top-dose activity, positive = re-replication, usual class: activators; AID 624296; MCF 10A DNA re-replication, Hoechst nuclear intensity, 48 h; actives 2.9% (n = 350,000); further: potency means the concentration at half of the fitted maximal effect; % of control where 0% means no effect; nearly all actives have a fitted effect of over 50% in size
hERG WT inh – blocks the wildtype human KCNH2 potassium channel | activity change, % at 1.84 µM | actives 0.37% (n = 340,000) | U2OS, BacMam KCNH2, thallium flux FluxOr; hits give low values;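 active means maximum activity change below -70%; inconclusive means maximum activity change between -70% and -50%; inactive means maximum activity change above -50%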; further: on the % scale 0 is the no-effect control and ±100 the full control effect
Target sequence (Q12809 whole entry, looked up): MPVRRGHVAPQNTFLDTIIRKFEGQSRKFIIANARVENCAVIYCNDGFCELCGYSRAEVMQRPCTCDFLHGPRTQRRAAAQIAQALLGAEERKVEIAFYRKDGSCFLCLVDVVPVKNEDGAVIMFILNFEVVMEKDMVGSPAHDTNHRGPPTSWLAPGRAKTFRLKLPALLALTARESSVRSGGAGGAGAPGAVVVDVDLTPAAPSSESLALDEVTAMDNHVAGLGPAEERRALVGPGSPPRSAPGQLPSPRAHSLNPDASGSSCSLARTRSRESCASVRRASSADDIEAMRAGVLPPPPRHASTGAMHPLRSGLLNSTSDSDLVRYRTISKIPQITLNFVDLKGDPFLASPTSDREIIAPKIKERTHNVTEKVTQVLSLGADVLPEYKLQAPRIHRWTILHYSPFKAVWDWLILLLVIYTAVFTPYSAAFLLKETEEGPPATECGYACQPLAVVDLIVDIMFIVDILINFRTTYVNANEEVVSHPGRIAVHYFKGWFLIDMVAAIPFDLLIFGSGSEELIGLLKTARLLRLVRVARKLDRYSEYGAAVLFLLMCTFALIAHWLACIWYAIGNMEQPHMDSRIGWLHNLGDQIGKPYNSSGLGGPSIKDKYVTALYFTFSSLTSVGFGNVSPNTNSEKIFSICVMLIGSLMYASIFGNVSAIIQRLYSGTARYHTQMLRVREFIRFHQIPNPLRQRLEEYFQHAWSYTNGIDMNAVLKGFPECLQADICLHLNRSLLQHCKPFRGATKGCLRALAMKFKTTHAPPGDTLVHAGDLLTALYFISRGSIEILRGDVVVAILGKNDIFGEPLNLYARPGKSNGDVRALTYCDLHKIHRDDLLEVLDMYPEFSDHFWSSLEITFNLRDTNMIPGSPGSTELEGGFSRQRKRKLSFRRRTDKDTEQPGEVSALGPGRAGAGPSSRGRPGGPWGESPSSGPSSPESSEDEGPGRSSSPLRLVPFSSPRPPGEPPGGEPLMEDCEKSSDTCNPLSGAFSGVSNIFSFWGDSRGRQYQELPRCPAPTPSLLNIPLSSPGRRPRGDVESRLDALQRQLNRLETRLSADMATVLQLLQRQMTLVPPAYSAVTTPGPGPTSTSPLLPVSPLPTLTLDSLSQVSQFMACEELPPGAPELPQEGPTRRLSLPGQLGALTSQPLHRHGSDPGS
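U2OS cells were transduced with wild-type KCNH2 virus (2.03 x 10^8 / mL) for 4 h at room temperature, then cultured overnight at 37 C. Thallium flux was read with FluxOr dye. Rate constants were normalized to DMSO controls.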
SW480 rerep – inducers of DNA re-replication in SW480 colon cancer cells. actives 1.8% (n = 340,000). AID 624297. Potency, µM (series often up to 46.1 µM), for the others: at the highest dose re-replication activation, most hits filed as activators. SW480 DNA re-replication, Hoechst DNA content imaging, 48 h; further: potency means the concentration at half of the fitted maximal effect; % of control where 0% means no effect; nearly all actives have a fitted effect of over 55% in size
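Per well, 250 cells were exposed to pinned compound for 48 hr. Nuclear DNA was visualised with Hoechst (40 min, 37 C) and total object intensity recorded by fluorescence scanning.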
* = called active by the depositor; i = inactive; ? = inconclusive; . = no result given; [ ] = remark or other dose. The list is not random: actives were taken first. Their share in the collection is about 7.6%. Unless noted, the call rests on the fitted dose curve; in most records, active means well fitted curve in the direction sought with a large enough effect; inconclusive means small, poorly fitted or top-dose-only effect, or another doubt; inactive means no such curve, though single readings can be large; an effect the other way counts as inactive or inconclusive.

SMILES	KB-V1 MDR tox	KB-3-1 cytotox	KCNH2 3.1 block	MCF10A rereplic	hERG WT inh	SW480 rerep
O=C(Nc1ccc(S(=O)(=O)N2CCCCC2c2cccnc2)cc1)c1ccc(Br)cc1 (configuration not stated)	12µM*	?	.	.	.	.
CCOc1ccc(CN2CCN(Cc3nc(C(C)C)cs3)CC2CCO)cc1 (configuration not stated)	?	i	-96*	?	.	17%
COc1ccc(C2c3ccc4ccccc4c3Oc3ncn(CCCO)c(=N)c32)cc1OC (configuration not stated)	?	?	-6	18µM*	4	18µM*
NC(=O)c1nsc(C(=O)N(c2ccccc2)C(C(=O)NC2CCCC2)c2ccc3ncccc3c2)c1N (configuration not stated)	i	i	-3	21µM*	-18	18%
COc1ccccc1C(=O)Nc1ccc(N2CCCCC2)cc1	21µM*	i	1	6%	0	-3%
COc1ccc(Cn2nnnc2CN2CCC(c3nc4ccccc4s3)CC2)cc1	?	i	-8	?	2	1%
COc1ccc(/C=N/Nc2ncc(Br)cn2)c(OC)c1	i	i	7	-5%	.	-30%
Cc1ccc2nc3c(c(Nc4ccc(C)c(C)c4)c2c1)CCC3	18µM*	i	.	.	.	.
CC1(C)Cc2ccccc2-c2nnc(SCC(=O)Nc3ccc4c(c3)OCO4)n21	4.1µM*	i	-23	6%	-6	1%
CCN(CC(=O)Nc1ccccc1C(F)(F)F)C(=O)CN1C(=O)NC2(CCCC2)C1=O	i	i	-6	-1%	-7	-38%
CCn1c(-c2cc(OC)c(OC)c(OC)c2)n[nH]c1=S	10µM*	i	-11	-7%	3	4%
O=C(c1ccc(Oc2ccc([N+](=O)[O-])cc2)cc1)N1CCCCCC1	i	?	19	-2%	3	5%
Cc1nc2scc(-c3cccs3)c2c(=O)[nH]1	i	i	-2	-7%	4	-5%
CCCCOC(=O)c1ccc(NC(=O)c2csnn2)cc1	i	i	.	.	.	.
CCOc1ccc(CNS(=O)(=O)c2cccs2)cc1OCC	i	i	-13	0%	2	-1%
OC(CN1CCN(c2ccccc2Cl)CC1)c1ccccc1 (configuration not stated)	i	?	5	?	10	23µM*
O=C(Cn1cnc2c(nnn2Cc2ccc(F)cc2)c1=O)N1CCN(c2ccccc2)CC1	9.2µM*	i	1	9%	8	-13%
COc1cc2c(cc1OC)C(COc1ccc3c(C)cc(=O)oc3c1)N(C(=O)CC(C)C)CC2 (configuration not stated)	i	i	.	.	.	.
COc1ccc(Cl)cc1NC(=O)C1CCCN(c2ncnc3onc(C)c23)C1 (configuration not stated)	?	i	.	.	.	.
COc1ccccc1C1=NN(C(=S)Nc2ccccc2)C(c2ccco2)C1 (configuration not stated)	15µM*	?	-13	13%	-7	?
CCOc1ccc2nc(NC(=O)CN3CCC(n4nnc5cc(F)ccc54)CC3)sc2c1	21µM*	?	-89*	?	-10	-4%
CCOc1ccc(C(=O)C(C)OC(=O)Cn2[nH]c(=O)c3ccccc3c2=O)cc1 (configuration not stated)	i	i	-73*	14%	5	-2%
Cc1cccc(Cn2c(NCCO)nc3c2c(=O)n(C)c(=O)n3C)c1	4.1µM*	?	1	-11%	3	-4%
Cc1ccc(NC(=O)CCc2c[nH]c3ccccc23)nc1	?	4.1µM*	-21	?	11	3.3µM*
COc1ccccc1CN1C(=O)[C@@H]2Cc3c([nH]c4ccccc34)C(C)(C)N2C1=O	21µM*	?	.	27%	.	-3%
SMILES	KB-V1 MDR tox	KB-3-1 cytotox	KCNH2 3.1 block	MCF10A rereplic	hERG WT inh	SW480 rerep
CCc1ccc(NC(=O)CSc2nc3n[nH]c(C)c3c(=N)n2-c2ccccc2C)cc1	i	i	.	.	.	.
COC(=O)c1sc(NC(=O)c2ccco2)nc1C	i	i	-5	-5%	-5	-6%[9.22 µM]
Cc1ccc(S(=O)(=O)N(CC(=O)N/N=C/c2cccc(Cl)c2)c2cccc3cccnc23)cc1	?	?	-8	?	15	16µM*
CC1(C(=O)NS(=O)(=O)c2ccccc2Cl)CCN1C(=O)C1(c2ccc(Cl)cc2)CC1 (configuration not stated)	i	i	.	.	.	.
O=C(NC1c2ccccc2Oc2ccccc21)c1ccc([N+](=O)[O-])cc1	i	i	-100*	26%	?	30%
COc1ccc2cc(-c3csc(-c4cccnc4)n3)ccc2c1	i	i	-21	15µM*	8	16%
O=C(Nc1ccccc1-c1ccccc1)C1CCCC1	?	7.3µM*	?	13µM*	5	?
CCCCc1nc2sc3c(=O)[nH]c(=S)[nH]c3c2c2c1CCC2	i	i	9	3%	-2	2%
O=[N+]([O-])c1ccc(Nc2c3ccccc3nc3ccccc23)cc1	i	i	-45	5%	2	3%
CCO/C=N/Nc1nc(C(F)(F)F)nc2c1cnn2Cc1ccccc1	i	i	-7	18µM*	-15	?
O=C(NCc1ccc2c(c1)OCO2)c1nc(S(=O)(=O)Cc2ccccc2F)ncc1Cl	i	i	2	-9%	3	11%
CN(C)S(=O)(=O)c1ccc(C(=O)Oc2cc(=O)[nH]c3ccccc23)cc1	i	i	4	6.5µM*	28	4%
COc1cccc(C2C=C(c3ccc(Br)s3)Nc3ncnn32)c1OC (configuration not stated)	5.2µM*	?	-13	0%	3	-34%
CC(=O)c1ccc(OCc2nnn(CC(=O)NS(=O)(=O)Cc3ccccc3)c2-c2ccccc2)cc1	?	i	.	.	.	.
COc1ccc(C#Cc2c(-c3ccccc3)n(C)c3ccccc23)cc1	i	?	-17	?	-5	?
O=C(Nc1cc(C(F)(F)F)ccc1-n1cncn1)c1cn2ccccc2n1	i	i	-207*	-6%	-152*	-3%
O=c1cc(CCl)[nH]c2nc3ccccc3n12	i	i	9	?	18	18µM*
O=C1Cc2ccccc2C(c2ccc(Cl)cc2)N1 (configuration not stated)	i	i	-5	?	-3	-2%
COC(=O)c1ccc2nc(-c3cccc(Br)c3)c(Cc3ccccc3)n2c1	?	i	.	.	.	.

Source: PubChem BioAssay (National Center for Advancing Translational Sciences (NCATS))
